The full list was thinned out, with hits kept by preference.
Pf Dd2 inh: qHTS Primary assay for Inhibitors of Plasmodium falciparum Dd2 growth in vitro | P. falciparum Dd2 growth, SYBR Green, 72 h | Potency, µM (series often up to 28.9 µM), without a hit: top-dose activity, negative = inhibition, actives largely listed as inhibitors | 120,000 compounds, 4.3% hits; active = well fitted inhibition curve with a large enough effect;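 note: plate controls were DMSO vehicle for no effect and reference drug for full effect; nearly all actives have a fitted effect of over 65% in size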
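Readout: SYBR Green fluorescence, 485 nm excitation, 535 nm emission, after ~16 h lysis at 37C. Before that, Dd2-infected red cells (2.5% hematocrit) grew 72 h with compound, 29 uM top final concentration.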
Active calls of the source: *; i = inactive; ! = a repeat was not active; [ ] = another dose, or the depositor's remark. Potency is the fitted concentration of half-maximal effect.

SMILES | Pf Dd2 inh
CC(C)(C)OC(=O)N1CCC(c2c(C(=O)N3CCN(c4ccccc4F)CC3)cnn2C(C)(C)C)CC1 | 10µM*
Cn1c(=O)c2cc(C(=O)NCCCN3CCN(c4ccccc4F)CC3)sc2c2ccccc21 | 54%[5.79 µM]
CN(Cc1cccnc1)Cc1nc(C2(O)CCN(Cc3ccccc3F)CC2)cs1 | i
COCCOC(=O)C1=C(C)N=C2SC=C(CC(=O)Nc3cccc(OC)c3)N2C1c1ccccc1 (stereo unspecified) | -1%
CC(C)N1CCN(C2CCOC3(CCN(S(=O)(=O)c4ccccc4)CC3)C2)CC1 (stereo unspecified) | i
COC(=O)c1nc2n(n1)C(c1cc(OC)ccc1OC)C=C(c1ccc(Br)cc1)N2 (stereo unspecified) | 11%
c1cc(-c2cc(-c3ccncc3)c3cncn3c2)c2[nH]ncc2c1 | i
COc1ccccc1-n1cc(C(=O)NC2CCCN(C3CCCCCC3)C2)cn1 (stereo unspecified) | -17%
NC(=O)CN1CCCC(C(=O)N2CCC(O)(c3cccnc3)CC2)C1 (stereo unspecified) | 10%
CCN(CC)C(=O)[C@@H]1CCC[C@@H](NS(=O)(=O)c2ccccc2)CN(C)C(=O)C1 | 9%[44.1 µM]
COc1ccccc1C(=O)N1CCC(CC(=O)NC2CC2)C1 (stereo unspecified) | 13%
Cc1ccc(C)c(CN2C(=O)c3ccccc3Sc3ccc(C(=O)NCc4ccco4)cc32)c1 | 11µM*
CCCCn1cc(S(=O)(=O)c2ccc(C)c(C)c2)c(=O)c2cc(F)c(N(CC)CC)cc21 | 13µM*
Cc1cc2c(c(=O)n(-c3ccc(F)cc3)c(=O)n2CC(=O)Nc2ccccc2Cl)n1C | i
COc1cccc(C(=O)Nc2nc(-c3ccc(Br)cc3)ns2)c1 | 11%
COc1ccc(C(=O)N2[C@@H]3CC[C@H]2CC(NC(=O)c2ccncc2)C3)cc1F (stereo partly specified) | 5%
CC(=O)NC[C@H]1CCN(C(=O)c2ccc(C(F)(F)F)cc2)C[C@H]1N(C)C | 22%
CCOc1cc(=O)n2c(c1C(=O)Nc1ccc(Cl)cc1C)CCCC2 | 43%
COCC1CN(C)CC12CCN(Cc1ccc(F)c(Cl)c1)CC2 (stereo unspecified) | 5µM*
CC1=C(C(=O)Nc2ccccc2)C(c2ccccc2)n2nc(-c3ccco3)nc2N1 (stereo unspecified) | i
c1cnc2nc(-c3c[nH]c4ncccc34)[nH]c2c1 | 25µM*!
CC(C)N1C(=O)C2(CCCCC2)C1C(=O)N1CCN(C)CC1 (stereo unspecified) | -18%
COc1ccc(C)cc1NC(=O)c1oc2ccc(S(=O)(=O)N3CCCCC3)cc2c1C | 34%
O=C1CCN(C(=O)C2CCCC2)CCCC(c2nc(-c3ccccc3)no2)CCN1 (stereo unspecified) | i
O=C(CN1C(=O)NC(c2ccccc2)C2=C1COC2=O)NC1CCCC1 (stereo unspecified) | -10%
SMILES | Pf Dd2 inh
COc1ccc(S(=O)(=O)NCC(c2ccc(N(C)C)cc2)N2CCOCC2)cc1 (stereo unspecified) | -16%
COc1ncccc1-c1cc(-c2c(C)noc2C)c2cncn2c1 | 10µM*
CCCN(C(=O)c1cc2ccc3cccnc3c2[nH]1)c1ccc(F)cc1 | -19%
COc1ccc(-c2cn3c(n2)sc2cc(C(=O)NCCCN4CCCCCC4)ccc23)cc1 | 8.9µM*
O=C(c1ccccc1)N1CC[C@H](c2nnc(Cc3ccccc3)o2)C1 | 12%[44.1 µM]
O=C1CC(c2ccccc2)N(C(=O)C2CC2)CCCN(C(=O)c2n[nH]c3ccccc23)CCN1 (stereo unspecified) | -4%
CC(C)(C)OC(=O)N1CCC(c2c(C(=O)NCCc3ccccc3)cnn2-c2ccc(F)cc2)CC1 | 11µM*
O=C(NCCN1CCOCC1)c1c(OCC2CC2)cc(=O)n2c1CCOCC2 | 18%
CCN(CC)C(=O)C1CCN(S(=O)(=O)c2ccc3c(c2)CCCN3C(C)=O)CC1 | -4%
O=C(c1cc(-c2ccc(Cl)cc2)n[nH]1)N1CCN(S(=O)(=O)c2ccc(Br)s2)CC1 | -25%
Cc1ccc(-n2nc(C)c([C@@H]3C=C[C@@H](NC(=O)NC4CCCCC4)C3)c2C)cc1Cl | -19%[44.1 µM]
Cn1cc(CN2CCN3CCCC3C2)c(-c2ccc(C3CCCCC3)cc2)n1 (stereo unspecified) | 8.9µM*
Cc1cc(F)ccc1OC1CN(CC2CC2)C1 | -20%[44.1 µM]
COc1ccc(C(=O)N2CCCC(CO)CCNC(=O)CC2)c(OC)c1 (stereo unspecified) | -15%
Cc1ccc(N2CCN(c3nc4c(c(=O)[nH]3)CCNC4)CC2)cc1 | 7%
C1=CC[C@H]2CN(c3nccc(-c4ccccn4)n3)C[C@H]2C1 | -9%
CC1CCCCC1NC(=O)c1ccc2nccn2c1 (stereo unspecified) | 2%[44.1 µM]
COc1cccc(CNC(=O)C2(C)CCCCC(=O)N2)c1OC (stereo unspecified) | -18%
CCNC(=O)N(C1CC1)C1CCOC2(CCN(C(=O)c3ocnc3C)CC2)C1 (stereo unspecified) | 7%
CN(C)C(=O)c1cc2c(s1)CCC(C(=O)NCc1ccncc1)C2 (stereo unspecified) | 14%
CCn1nccc1C(=O)N1CCC2(CC1)N=C(c1ccc(C)cc1)NO2 | -25%
Cc1ccc(NC(=O)C2CCCN(S(=O)(=O)c3cccc4cccnc34)C2)cc1Cl (stereo unspecified) | -1%
CO[C@H]1[C@H](NC(=O)c2cc(C)nn2C)c2ccccc2C12CCNCC2 | -3%
COCCOc1ccc2c(n1)CCN(C(=O)c1cccc(C)c1)C2 | -35%
O=C1NC(C(=O)NCc2ccc3c(c2)OCO3)Cn2cccc21 (stereo unspecified) | 27%
SMILES | Pf Dd2 inh
Cc1cccc(NC(=O)N2CC=C(c3c[nH]c4ccccc34)CC2)c1C | 3.2µM*
COC(=O)[C@@H]1Cc2c([nH]c3ccccc23)[C@H]2C[C@@H](NCCc3cnc[nH]3)C[C@@H](c3ccccc3F)N21 | i
Cc1cc(C)n(-c2cccc(CN(C)C(=O)C3CCC(=O)N(C4CCCC4)C3)c2)n1 (stereo unspecified) | -9%
COc1ccccc1NC(=O)NCCCN1CCN(c2ccc(F)cc2)CC1 | i
CC(C)CCN1CCCC2(C1)C(=NC1CCCCC1)NC(=O)N2c1cc(F)cc(F)c1 (stereo unspecified) | 4µM*
Cc1ccc2cc3cc(C(=O)N(C)c4ccccc4C)oc3nc2c1 | 11µM*
O=C(Nc1ccc(F)cc1)C1CN(c2cccc(Cl)c2)C(=O)N1 (stereo unspecified) | i
COc1cc(C2C(C(=O)Nc3ccc(C)cc3C)=C(C)Nc3nc(SCc4ccccc4)nn32)cc(OC)c1OC (stereo unspecified) | -2%
Cc1cccc(OCC(O)Cn2c(=N)n(CCN3CCCCC3)c3ccccc32)c1 (stereo unspecified) | 10µM*
Cc1cccc(NC(=O)c2c(NC(=O)c3ccco3)sc3c2CCC(C)C3)c1 (stereo unspecified) | i
Cc1cc(CN2CCC([C@@H]3CNC[C@H]3CO)CC2)n(C)n1 | 7%
COC(=O)c1c(NC(=O)COc2cc(C)ccc2C(C)C)sc2c1CCC(C)C2 (stereo unspecified) | 24%
COc1ccccc1OCC(=O)NC1CC(=O)N(Cc2ccccc2Cl)C1 (stereo unspecified) | -18%
O=C(c1ccccc1F)N1CCCC2(CNc3ccccc3[S+](=O)([O-])N2)C1 (stereo unspecified) | -19%
Fc1cccc(-c2nnn3c2nc(NCCc2ccccc2)c2ccccc23)c1 | 19%

Compound activity as filed in PubChem BioAssay.
